The list is not random: actives were taken first. Their share in the collection is about 5.8%.
KB-V1 cytotox: kills drug-selected multidrug resistant KB-V1 cells. Potency, µM (doses to about 46.1 µM), usual class: cytotoxic. 3.4% of 400,000 active. KB-V1 MDR cells viability, CellTiter-Glo, 72 h; further: on the % scale 0 is the no-effect control and ±100 the full control effect; nearly all actives have a fitted effect of over 60% in size
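Compound-treated KB-V1 multidrug-resistant cells, 72 h, 37 degrees C; viability by CellTiter-Glo. Fitted qHTS curves give the values.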
SW480 rereplic: induces DNA re-replication in SW480 colon adenocarcinoma cells; Potency, µM (top dose mostly 46.1 µM), without a hit: top-dose re-replication activation, usual class: activators; SW480 DNA re-replication, Hoechst DNA content imaging, 48 h; AID 624297; 1.8% of 340,000 active; further: % of control where 0% means no effect; nearly all actives have a fitted effect of over 55% in size
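Image-based read-out: total Hoechst fluorescence of nuclei (405 nm excitation, 500-530 nm emission), with hits raising the fraction of high-intensity nuclei. SW480 colon cells incubated 48 hr with compounds at 37 C.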
KB-3-1 cytotox: kills parental KB-3-1 adenocarcinoma cells. KB-3-1 viability, CellTiter-Glo ATP luminescence, 72 h. Potency, µM (top dose mostly 46.1 µM), usual class: cytotoxic. 1.4% of 400,000 active. AID 1347075; further: on the % scale 0 is the no-effect control and ±100 the full control effect; nearly all actives have a fitted effect of over 60% in size
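72 h, 37 °C compound treatment of KB-3-1 parental cells; CellTiter-Glo added, 10 min, luminescence read. Data corrected against DMSO-only plates and normalized before curve fitting.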
MCF10A rerep: DNA re-replication induction in MCF 10a cells | MCF 10A DNA re-replication, Hoechst nuclear intensity, 48 h | Potency, µM (top dose mostly 46.1 µM), without a hit: at the top dose activity, positive = re-replication, most hits filed as activators | AID 624296 | 2.9% of 350,000 active; further: % of control where 0% means no effect; nearly all actives have a fitted effect of over 50% in size
12-LOX inh: inhibitors of human 12S-lipoxygenase ALOX12 | P18054 | purified 12hLO, xylenol orange hydroperoxide absorbance | Potency, µM (series often up to 108 µM), inactives show at the highest dose activity change, negative = inhibition, usual class: inhibitors | 1.1% of 580,000 active | AID 1671190; further: on the % scale 0 is the no-effect control and ±100 the full control effect
Target sequence (P18054 whole entry, looked up): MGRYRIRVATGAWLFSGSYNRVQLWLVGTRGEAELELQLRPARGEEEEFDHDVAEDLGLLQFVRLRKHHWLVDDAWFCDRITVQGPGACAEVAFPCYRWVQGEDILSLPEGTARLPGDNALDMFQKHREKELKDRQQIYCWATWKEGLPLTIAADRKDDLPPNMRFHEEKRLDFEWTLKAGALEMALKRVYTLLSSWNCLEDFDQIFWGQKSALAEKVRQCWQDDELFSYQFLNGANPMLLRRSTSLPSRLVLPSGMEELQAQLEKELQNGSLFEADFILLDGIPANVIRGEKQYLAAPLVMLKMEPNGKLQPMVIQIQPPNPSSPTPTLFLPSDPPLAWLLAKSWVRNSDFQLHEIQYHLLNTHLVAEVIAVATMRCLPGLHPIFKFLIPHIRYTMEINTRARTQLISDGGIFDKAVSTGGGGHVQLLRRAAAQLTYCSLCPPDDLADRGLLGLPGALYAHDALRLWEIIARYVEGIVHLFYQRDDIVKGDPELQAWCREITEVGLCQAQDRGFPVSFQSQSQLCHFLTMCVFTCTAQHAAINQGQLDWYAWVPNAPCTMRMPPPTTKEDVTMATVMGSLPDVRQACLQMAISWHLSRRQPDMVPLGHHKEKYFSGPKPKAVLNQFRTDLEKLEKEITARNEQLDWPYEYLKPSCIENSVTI
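Purified human 12hLO at 150 nM in 25 mM Hepes, 0.01% Triton X-100, pH 7.0, preincubated 15 min at room temperature with compound. Reaction started with 40 uM arachidonic acid, 30 min at room temperature. Hydroperoxide measured by Fe-xylenol orange, 573/405 nm absorbance ratio.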
PINK1 modulator: PINK1 expression modulation; PINK1 immunofluorescence, high-content cytometry, 24 h; Potency, µM (series often up to 76.6 µM), without a hit: at the top dose activation (PINK1 increase), hits mostly activators; 0.2% of 410,000 active; active means well fitted activation curve with a large enough effect; inconclusive means small, poorly fitted or top-dose-only effect; cell line not stated here; further: % of control where 0% means no effect; nearly all actives have a fitted effect of over 65% in size
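Readout is PINK1 immunofluorescence, quantified alongside mitochondrial, cell and nuclear markers by laser-scanning microplate cytometry. Cells from a stable line were exposed to compound titrations (5 concentrations) for 24 hours, with CCCP controls.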
Starred values were filed as active, the others as inactive; i = inactive; ? = inconclusive; nt = no result shown; ! = not confirmed by another sample; [ ] = another dose, or the depositor's remark. Unless noted, the call rests on the fitted dose curve; in most records, active means well fitted curve in the direction sought with a large enough effect; inconclusive means small, poorly fitted or top-dose-only effect, or another doubt; inactive means no such curve, though single readings can be large; an effect the other way counts as inactive or inconclusive. Potency means the concentration at half of the fitted maximal effect.

SMILES	KB-V1 cytotox	SW480 rereplic	KB-3-1 cytotox	MCF10A rerep	12-LOX inh	PINK1 modulator
CCCNC(=O)c1ccc(COc2ccc(C(C)(C)C)cc2)o1	i	8.7%	i	?	-0.8%	2.2%
COc1ccc(-c2nnc(SCC(=O)c3cccs3)o2)cc1	i	-6.3%	i	?	?	1.0%
O=Cc1ccccc1OCc1ccc2c(c1)OCO2	i	18.4µM*	?	?	19.8%	10.0%
COc1ccc(-c2noc(-c3cccn3CC(=O)Nc3cccc(Cl)c3C)n2)cc1F	nt	nt	nt	nt	4.2%	nt
CCCCCCCCCC[n+]1ccc(/C=C/c2c(C)[nH]c3ccccc23)cc1	?	nt	1.3µM*	nt	nt	nt
COc1ccc2nc3cc(Cl)ccc3c(C#N)c2c1	i	20.6µM*	i	25.0%	-18.1%	6.2%
Cn1nc(C(F)(F)F)c(/C=N/OC(=O)c2ccccc2Cl)c1SCc1ccc(Cl)cc1	?	-1.3%	?	?	0.0%	-1.1%
Cc1c(O)ccc2c(CN3CCN(C)CC3)cc(=O)oc12	nt	nt	nt	nt	76.9%	nt
O=C(CSc1ccccc1)OCc1cc(=O)n2nc(C3CC3)sc2n1	nt	nt	nt	nt	-7.4%	nt
COc1ccc(N2CCN(C(=O)CSc3ccc(C)cc3)CC2)cc1	?	-6.2%	i	-20.5%	-17.9%	1.0%
CC(Sc1nnc(COc2ccc3c(c2)CCCC3)n1C)C(=O)Nc1ccc2c(c1)OCO2 (stereo unspecified)	nt	nt	nt	nt	20.4%	nt
C=C1[C@@H](O)[C@H](Cc2ccccc2)N(Cc2ccccc2Br)S1(=O)=O	?	-0.5%[9.22 µM]	?	20.6µM*	-50.3%	-1.7%
CCN(CC)CCNc1ccc(CO)c2oc3cc(Cl)ccc3c(=O)c12	?	nt	?	nt	?	-1.2%
Cc1cc(-c2cn3ccccc3n2)c(C)n1-c1ccccc1	i	?	?	20.6µM*	?	?
COc1ccc(C(=O)Nc2ccc(NC(=O)c3cccs3)cc2)cc1[N+](=O)[O-]	i	13.5%	?	-1.7%	-5.6%	?
Cc1ccc(NC(=O)c2ccc3ccccc3n2)c(Cl)c1	nt	nt	nt	nt	-28.5%	nt
O=C(CSC(=S)N1CCSCC1)c1ccccc1	i	3.3%	i	?	-13.8%	-0.3%
COc1ccc(/C=N/NC(=O)c2sccc2C)c2ccccc12	i	?	i	11.6µM*	0.0%	7.0%
O=C(CSc1ccc2ccccc2n1)N1CCC(c2noc3ccc(F)cc23)CC1	9.2µM*	9.2%	i	?	-22.3%	4.2%[38.3 µM]
O=C(Cc1ccc(Cl)cc1Cl)Nc1cccc(S(=O)(=O)Nc2ccccc2F)c1	20.6µM*	-2.5%	?	?	?	-3.3%
CN(C)Cc1cc(C(F)(F)F)ccc1C(O)(c1ccccc1)c1ccccc1	20.6µM*	?	?	21.5%	-23.3%	7.4%
Fc1ccccc1/C=N/N1CCN(Cc2ccccc2Cl)CC1	i	5.2%	i	?	12.6µM*	?
CCOC(=O)c1cc2c(ccc3nc(C)c(C)c32)[nH]c1C	i	8.2µM*	i	14.6µM*	0.0%	3.0%
Cc1cc(C)c2oc(=O)cc(-c3oc4ccccc4c3N)c2c1	nt	nt	nt	nt	-14.0%	nt
COc1ccc(CNC(=S)N/N=C(/C)c2ccccc2)cc1	i	-8.2%	i	6.7%	?	-0.8%
SMILES	KB-V1 cytotox	SW480 rereplic	KB-3-1 cytotox	MCF10A rerep	12-LOX inh	PINK1 modulator
CC1CCN(c2ccc(NC(=S)NC(=O)c3ccco3)cc2)CC1	i	?	i	-0.2%	-14.8%	6.2%
CC(C)N(C(=O)[C@H]1C[C@H](CC(=O)NCCCN(C)C)C(=O)N2CCc3c([nH]c4ccc(Cl)cc34)[C@]12C)C(C)C	i	18.4µM*	i	?	4.8%	-1.0%
CC(C)C(C)NC(=O)c1ccc(I)cc1 (stereo unspecified)	nt	nt	nt	nt	26.1%	nt
Cc1ccc(CN(Cc2cccnc2)C(=O)CN2C(=O)COc3ccccc32)o1	i	-3.4%	i	0.2%	-0.2%	3.0%[38.3 µM]
CCc1ccccc1NC(=O)c1sc2nc(C)cc(C)c2c1N	?	?	i	?	-14.0%	2.4%
O=C(CCN1CCOCC1)c1ccc(Cl)cc1	i	19.8%	i	7.31µM*	-21.3%	-0.3%
COc1ccc2c(-c3cc4ccc(OCc5ccc(F)cc5)cc4oc3=O)cc(=O)oc2c1	8.2µM*	-7.4%	7.31µM*	1.84µM*	-24.8%	-1.6%
Cc1sc(NC(=O)c2ccccc2)c(C(c2ccc(Cl)cc2)N2CCN(CCO)CC2)c1C (stereo unspecified)	?	23.6%	20.6µM*	?	?	-0.6%
COc1ccc(-n2c(C)cc(-c3cn4cccc(C)c4n3)c2C)cc1	i	-180.7%	i	?	-11.6%	4.4%
CC(=O)/C(C#N)=C1\NC(=O)C(Cc2ccc(C)c(Cl)c2)S1 (stereo unspecified)	9.2µM*	-10.0%	18.4µM*	?	?	-0.7%
Clc1ccc(SCc2nc3ccccc3[nH]2)cc1	23.1µM*	0.8%	i	?	21.1%	8.7%[38.3 µM]
COc1ccc(-c2nn(-c3ccccc3)cc2CN(C)CCn2ccnc2C)c(F)c1	9.2µM*	-0.1%	i	2.2%	4.7%	0.3%
Cn1nnnc1-c1cccc(NS(=O)(=O)c2ccc(F)c(F)c2)c1	nt	nt	nt	nt	6.8%	nt
Cc1ccc(C(=O)OCc2nc3ccccc3o2)cc1	nt	nt	nt	nt	-10.3%	nt
Cc1ccc2nc(-c3ccncc3)c(NC3CCCC3)n2c1	i	?	i	?	-3.5%	-1.4%
C/C(=N/NC(=O)c1cccs1)c1ccc(NC(=O)COc2ccc(Cl)cc2)cc1	i	?	?	5.17µM*	0.0%	6.8%
Cc1ccc(N(NC(=O)C(O)(c2ccccc2)c2ccccc2)C(=O)CCl)cc1	?	18.4µM*	?	23.1µM*	-30.0%	-1.8%
O=C(/C=C/c1c(Cl)cccc1Cl)NCCCn1ccnc1	i	?	i	23.1µM*	177.7%	-0.5%
CC1=CC(C)(C)N(C(=O)CSc2nnc(N)s2)c2cc(C)c(C)cc21	11.6µM*	-3.9%	i	?	12.6%	1.1%[38.3 µM]
N#Cc1c(N2CCCC(O)C2)nc(N)c2c(N)nc3c(c12)CC(=O)N3C12CC3CC(CC(C3)C1)C2 (stereo unspecified)	14.6µM*	4.61µM*	4.11µM*	?	-6.4%	-4.0%
COc1ccc([C@H]2CC(=O)C[C@@H](CCn3cc(-c4cccnc4)nn3)O2)cc1	?	nt	i	nt	-9.7%	0.6%
Cc1c(O)ccc2c(CN3CCC(O)CC3)cc(=O)oc12	nt	nt	nt	nt	13.1%	nt
COc1c(C)cc(C(O)c2ncc(-c3ccccc3C(F)(F)F)[nH]2)cc1C (stereo unspecified)	18.4µM*	nt	i	nt	0.7%	-0.7%
CCCCOc1ccc(Cc2n[nH]c(=S)n2N)cc1	i	-0.8%	i	7.5%	8.91µM*	1.3%

Compound activity as filed in PubChem.
